A number with no mark means an inactive call.
Assays:
Assay in all cases: log2 ratio of Biotin-Ahx-Ub-VS probe labelling (fragment/DMSO); higher = less target engagement (more negative = stronger competition), active = hit call of the paper (q ≤ 0.05, log2 ratio ≤ -1)
Details in all cases: compound concentration: 200 uM; treatment time: 3 h
USP19 = molecular target: T1, USP19 (UniProt O94966)
T1 sequence (whole entry): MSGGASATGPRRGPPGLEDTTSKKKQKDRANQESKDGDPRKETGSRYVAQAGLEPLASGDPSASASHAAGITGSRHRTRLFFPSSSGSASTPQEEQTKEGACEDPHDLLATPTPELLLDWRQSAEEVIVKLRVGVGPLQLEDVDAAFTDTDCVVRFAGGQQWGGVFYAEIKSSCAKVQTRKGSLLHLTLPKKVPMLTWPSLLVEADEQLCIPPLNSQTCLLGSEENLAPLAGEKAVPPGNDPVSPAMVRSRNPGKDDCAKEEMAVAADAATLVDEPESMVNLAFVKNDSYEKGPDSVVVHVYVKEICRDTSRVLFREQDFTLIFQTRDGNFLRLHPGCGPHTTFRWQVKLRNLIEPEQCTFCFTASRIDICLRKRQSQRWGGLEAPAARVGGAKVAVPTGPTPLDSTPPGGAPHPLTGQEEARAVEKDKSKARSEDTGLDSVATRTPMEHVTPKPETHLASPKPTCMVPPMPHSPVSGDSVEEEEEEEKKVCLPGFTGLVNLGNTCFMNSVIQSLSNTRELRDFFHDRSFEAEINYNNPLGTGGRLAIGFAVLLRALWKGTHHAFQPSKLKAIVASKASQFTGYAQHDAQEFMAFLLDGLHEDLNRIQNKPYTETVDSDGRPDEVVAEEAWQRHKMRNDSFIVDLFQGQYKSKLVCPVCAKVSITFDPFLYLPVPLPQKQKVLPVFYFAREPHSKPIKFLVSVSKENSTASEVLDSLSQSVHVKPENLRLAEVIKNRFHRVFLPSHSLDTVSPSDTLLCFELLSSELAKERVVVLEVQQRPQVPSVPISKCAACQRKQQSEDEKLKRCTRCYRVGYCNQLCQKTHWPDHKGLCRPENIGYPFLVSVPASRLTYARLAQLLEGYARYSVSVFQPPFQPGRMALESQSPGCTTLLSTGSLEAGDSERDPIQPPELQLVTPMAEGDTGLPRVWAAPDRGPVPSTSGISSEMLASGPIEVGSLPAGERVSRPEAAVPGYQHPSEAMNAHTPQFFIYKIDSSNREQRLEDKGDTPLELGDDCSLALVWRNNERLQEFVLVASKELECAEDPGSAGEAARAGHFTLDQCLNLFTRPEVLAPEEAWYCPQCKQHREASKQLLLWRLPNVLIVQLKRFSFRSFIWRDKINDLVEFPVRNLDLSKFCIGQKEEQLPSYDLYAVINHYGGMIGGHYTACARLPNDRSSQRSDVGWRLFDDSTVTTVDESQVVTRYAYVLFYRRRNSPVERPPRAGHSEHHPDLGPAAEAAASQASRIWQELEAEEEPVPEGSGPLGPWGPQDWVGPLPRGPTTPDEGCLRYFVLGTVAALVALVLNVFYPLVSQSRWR
How it was run: (§1)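 HEK293T lysate (495 µg per sample, in Tris/CHAPS/IGEPAL buffer with protease inhibitors) was treated in triplicate with fragment at 200 µM or with DMSO for 3 h. It was then treated with Biotin-Ahx-Ub-VS (0.5 µM final) for 1 h. Labelled DUBs were NeutrAvidin-enriched, digested with LysC and trypsin, and run by diaPASEF LC-MS/MS. Spectronaut label-free quantities were global-median-normalised. Values are average log2 ratios fragment/DMSO by unpaired t-test, using proteins with ≥2 unique peptides.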

USP24 = USP24 (UniProt Q9UPU5)
USP24, sequence (Q9UPU5 whole entry): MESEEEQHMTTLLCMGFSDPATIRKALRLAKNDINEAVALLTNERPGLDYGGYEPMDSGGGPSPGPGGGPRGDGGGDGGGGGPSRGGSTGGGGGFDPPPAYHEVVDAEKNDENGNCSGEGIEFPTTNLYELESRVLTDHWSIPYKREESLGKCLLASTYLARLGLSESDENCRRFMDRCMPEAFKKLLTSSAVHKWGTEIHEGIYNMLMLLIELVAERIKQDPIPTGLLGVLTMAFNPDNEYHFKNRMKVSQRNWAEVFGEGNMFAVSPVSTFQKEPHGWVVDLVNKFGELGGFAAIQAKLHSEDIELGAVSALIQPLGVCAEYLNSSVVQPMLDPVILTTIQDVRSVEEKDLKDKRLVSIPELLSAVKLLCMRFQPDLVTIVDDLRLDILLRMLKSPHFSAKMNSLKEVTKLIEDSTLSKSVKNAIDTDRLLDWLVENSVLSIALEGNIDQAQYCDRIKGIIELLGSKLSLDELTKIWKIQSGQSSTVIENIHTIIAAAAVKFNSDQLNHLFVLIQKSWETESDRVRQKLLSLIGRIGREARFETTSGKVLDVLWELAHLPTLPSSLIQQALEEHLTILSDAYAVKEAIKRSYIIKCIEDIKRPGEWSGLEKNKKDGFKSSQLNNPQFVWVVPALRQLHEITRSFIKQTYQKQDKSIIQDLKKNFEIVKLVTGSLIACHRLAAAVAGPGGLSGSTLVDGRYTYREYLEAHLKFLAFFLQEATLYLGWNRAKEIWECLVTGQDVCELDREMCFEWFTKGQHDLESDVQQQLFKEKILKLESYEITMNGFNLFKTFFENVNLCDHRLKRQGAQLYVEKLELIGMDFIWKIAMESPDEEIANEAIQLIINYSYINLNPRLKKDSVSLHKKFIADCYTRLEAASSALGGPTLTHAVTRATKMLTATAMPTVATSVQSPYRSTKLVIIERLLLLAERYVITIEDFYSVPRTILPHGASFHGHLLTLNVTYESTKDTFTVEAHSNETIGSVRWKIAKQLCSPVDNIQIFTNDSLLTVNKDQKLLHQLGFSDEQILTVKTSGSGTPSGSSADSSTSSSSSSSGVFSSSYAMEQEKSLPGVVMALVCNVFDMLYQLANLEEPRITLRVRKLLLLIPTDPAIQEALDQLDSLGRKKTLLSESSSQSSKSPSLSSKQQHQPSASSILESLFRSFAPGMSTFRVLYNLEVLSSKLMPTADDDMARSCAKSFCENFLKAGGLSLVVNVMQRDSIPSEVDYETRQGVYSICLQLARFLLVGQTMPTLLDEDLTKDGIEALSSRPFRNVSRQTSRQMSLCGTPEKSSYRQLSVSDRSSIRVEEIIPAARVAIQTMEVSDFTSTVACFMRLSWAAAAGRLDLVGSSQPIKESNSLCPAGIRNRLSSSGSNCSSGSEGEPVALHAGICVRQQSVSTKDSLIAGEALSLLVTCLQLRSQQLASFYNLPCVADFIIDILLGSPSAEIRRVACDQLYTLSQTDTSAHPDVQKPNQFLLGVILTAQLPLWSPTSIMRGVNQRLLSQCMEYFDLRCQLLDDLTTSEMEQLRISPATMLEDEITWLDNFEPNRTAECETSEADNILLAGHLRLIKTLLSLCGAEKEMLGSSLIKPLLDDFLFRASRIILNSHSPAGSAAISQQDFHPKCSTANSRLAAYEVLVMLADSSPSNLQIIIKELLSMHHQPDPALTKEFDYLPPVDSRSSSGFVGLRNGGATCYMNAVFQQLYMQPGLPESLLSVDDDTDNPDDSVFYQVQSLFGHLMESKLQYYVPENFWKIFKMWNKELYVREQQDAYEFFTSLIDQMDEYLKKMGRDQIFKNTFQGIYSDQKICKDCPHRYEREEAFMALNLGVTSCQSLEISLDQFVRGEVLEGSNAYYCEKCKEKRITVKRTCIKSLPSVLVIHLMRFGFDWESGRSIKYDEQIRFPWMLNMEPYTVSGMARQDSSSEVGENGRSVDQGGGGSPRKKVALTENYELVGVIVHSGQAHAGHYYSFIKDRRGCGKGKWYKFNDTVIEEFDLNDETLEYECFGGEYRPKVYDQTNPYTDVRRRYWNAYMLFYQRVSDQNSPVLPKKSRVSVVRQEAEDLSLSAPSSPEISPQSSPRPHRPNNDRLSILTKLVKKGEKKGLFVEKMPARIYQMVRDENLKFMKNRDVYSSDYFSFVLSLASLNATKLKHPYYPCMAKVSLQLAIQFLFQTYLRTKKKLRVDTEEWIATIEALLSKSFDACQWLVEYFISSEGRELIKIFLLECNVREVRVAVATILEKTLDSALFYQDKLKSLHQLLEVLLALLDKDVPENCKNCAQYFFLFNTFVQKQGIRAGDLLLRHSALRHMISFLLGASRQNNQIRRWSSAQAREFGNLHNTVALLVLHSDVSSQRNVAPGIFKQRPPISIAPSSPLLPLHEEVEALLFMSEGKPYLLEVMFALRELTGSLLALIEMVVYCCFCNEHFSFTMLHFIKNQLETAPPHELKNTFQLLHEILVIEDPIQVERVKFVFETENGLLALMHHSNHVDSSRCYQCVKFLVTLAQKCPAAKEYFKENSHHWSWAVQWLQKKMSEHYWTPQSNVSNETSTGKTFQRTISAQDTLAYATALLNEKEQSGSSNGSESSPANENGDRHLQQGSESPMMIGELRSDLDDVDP
How it was run: as §1

USP25 = molecular target: T2, USP25 (UniProt Q9UHP3)
T2 sequence (whole entry): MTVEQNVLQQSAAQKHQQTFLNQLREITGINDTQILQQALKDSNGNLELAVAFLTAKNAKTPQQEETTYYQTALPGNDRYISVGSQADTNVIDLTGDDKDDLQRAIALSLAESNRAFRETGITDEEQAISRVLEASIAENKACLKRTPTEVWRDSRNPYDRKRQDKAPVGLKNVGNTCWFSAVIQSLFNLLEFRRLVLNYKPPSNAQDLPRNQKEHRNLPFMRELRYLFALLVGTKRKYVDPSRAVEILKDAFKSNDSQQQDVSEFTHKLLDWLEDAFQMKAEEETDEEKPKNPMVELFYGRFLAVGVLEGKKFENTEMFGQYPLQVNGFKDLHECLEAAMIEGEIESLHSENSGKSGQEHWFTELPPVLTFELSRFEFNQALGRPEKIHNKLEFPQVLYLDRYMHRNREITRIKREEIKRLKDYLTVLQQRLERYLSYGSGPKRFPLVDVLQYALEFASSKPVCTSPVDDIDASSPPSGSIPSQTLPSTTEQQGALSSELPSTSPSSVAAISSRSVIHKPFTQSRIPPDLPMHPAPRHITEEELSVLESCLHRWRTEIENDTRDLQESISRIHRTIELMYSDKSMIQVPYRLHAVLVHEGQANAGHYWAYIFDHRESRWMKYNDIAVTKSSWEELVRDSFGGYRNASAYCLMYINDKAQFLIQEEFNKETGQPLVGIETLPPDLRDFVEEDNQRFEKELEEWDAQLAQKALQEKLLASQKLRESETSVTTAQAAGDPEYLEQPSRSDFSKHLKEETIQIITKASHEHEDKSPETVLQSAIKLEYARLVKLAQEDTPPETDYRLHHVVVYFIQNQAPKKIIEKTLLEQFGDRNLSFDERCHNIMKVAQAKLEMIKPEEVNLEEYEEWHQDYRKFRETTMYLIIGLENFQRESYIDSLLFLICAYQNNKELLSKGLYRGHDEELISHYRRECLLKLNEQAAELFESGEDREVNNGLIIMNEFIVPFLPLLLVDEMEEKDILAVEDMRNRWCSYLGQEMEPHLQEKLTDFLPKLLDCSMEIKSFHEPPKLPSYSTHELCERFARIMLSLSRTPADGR
How it was run: as §1

USP28 = molecular target: T3, USP28 (UniProt Q96RU2)
T3 sequence (whole entry): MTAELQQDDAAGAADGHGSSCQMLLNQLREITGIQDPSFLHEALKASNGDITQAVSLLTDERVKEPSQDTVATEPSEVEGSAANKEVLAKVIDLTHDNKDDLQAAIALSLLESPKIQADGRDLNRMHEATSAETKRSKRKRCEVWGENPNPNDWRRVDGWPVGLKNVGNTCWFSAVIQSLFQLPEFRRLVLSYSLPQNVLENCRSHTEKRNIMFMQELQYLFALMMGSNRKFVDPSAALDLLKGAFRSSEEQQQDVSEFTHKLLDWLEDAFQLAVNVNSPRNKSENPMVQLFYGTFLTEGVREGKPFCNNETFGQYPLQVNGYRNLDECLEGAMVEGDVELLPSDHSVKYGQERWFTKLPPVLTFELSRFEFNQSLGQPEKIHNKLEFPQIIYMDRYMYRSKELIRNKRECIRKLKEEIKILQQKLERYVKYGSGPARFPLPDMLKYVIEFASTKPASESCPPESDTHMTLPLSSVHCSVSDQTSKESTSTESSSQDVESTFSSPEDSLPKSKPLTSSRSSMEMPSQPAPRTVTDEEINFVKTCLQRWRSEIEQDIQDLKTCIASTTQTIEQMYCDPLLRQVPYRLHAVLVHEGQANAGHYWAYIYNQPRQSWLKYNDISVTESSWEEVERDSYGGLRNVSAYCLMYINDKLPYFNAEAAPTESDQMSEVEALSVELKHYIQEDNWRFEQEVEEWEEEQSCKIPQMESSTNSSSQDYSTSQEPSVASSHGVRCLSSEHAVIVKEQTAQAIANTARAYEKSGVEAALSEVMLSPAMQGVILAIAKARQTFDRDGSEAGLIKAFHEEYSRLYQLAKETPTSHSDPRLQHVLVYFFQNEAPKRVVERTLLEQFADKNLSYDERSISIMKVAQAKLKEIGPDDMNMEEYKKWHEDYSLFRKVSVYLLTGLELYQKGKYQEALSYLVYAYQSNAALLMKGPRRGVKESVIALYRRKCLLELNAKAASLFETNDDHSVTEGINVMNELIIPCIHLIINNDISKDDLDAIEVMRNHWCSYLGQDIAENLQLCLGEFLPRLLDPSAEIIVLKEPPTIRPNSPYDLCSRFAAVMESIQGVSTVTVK
How it was run: as §1

Q: O=C(CCl)Nc1cc(Cl)ccc1-n1cncn1 was tested. Which “log2 ratio of Biotin-Ahx-Ub-VS probe labelling” value (shortened to “log2 ratio”) (USP19) did it give?
A: -0.987

Q: And the “log2 ratio” value (USP24)?
A: -1.34 (active)

Q: What about the “log2 ratio” value (USP25) of the same compound?
A: -1.65 (active)

Q: And the “log2 ratio” value (USP28)?
A: -2.34 (active)

Source: the supplement of paper PMC11732987, “Enantioselective OTUD7B fragment discovery through chemoproteomics screening and high-throughput optimisation” (Communications Chemistry, 2025)
